Screen size: about 37,000 compounds; about 290 (0.78%) were called active. Another 10% or so got no clear call; they are omitted.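 Rule for the calls: active = mean inhibition of at least 10% in the main channel, exceeding the control channel by a set limit; inconclusive = inhibition of 10% or more but channel gap under a set limit; inactive = mean inhibition below 10%.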 This excerpt belongs to a sample that is enriched for actives.
Test: inhibitors of DUX4-driven ZSCAN4 reporter expression, primary screen, 293T cells, Gaussia and Italica luciferase (AID 1224904);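 for activity change, negative = inhibition: 0% = median of neutral control wells and -100% = median of positive control wells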
Details: 293T-iDUX4 ZSCAN4-Gaussia luciferase reporter, 24 h, stronger effect = lower value, concentration not given here; for Gaussia minus Italica difference: measured here: selective DUX4 reporter inhibition
[1] = measured here: Italica tet-on control reporter

Compound	activity change, negative = inhibition	activity change, negative = inhibition [1]	Gaussia minus Italica difference
O=C(C[C@@H]1CC[C@@H]2[C@H](COC[C@H](O)CN2Cc2cccc(F)c2)O1)NCc1ccncc1	6.79% (inactive)	-2.25%	9.04%
C[C@@H]1CN([C@@H](C)CO)C(=O)Cc2cc(NC(=O)Nc3cccc4ccccc34)ccc2O[C@H]1CN(C)S(=O)(=O)c1ccc(Cl)cc1	-2.17% (inactive)	3.22%	-5.4%
Cc1cc(C(=O)Nc2ccc3c(c2)C(=O)N(C)[C@H]2CC[C@H](CC(=O)NCC(F)(F)F)O[C@@H]2CO3)no1	-3.18% (inactive)	1.49%	-4.67%
COc1ccccc1C#Cc1cnc2c(c1)C(=O)N([C@@H](C)CO)C[C@@H](C)[C@H](CN(C)C(=O)CN(C)C)O2	-1.64% (inactive)	-4.12%	2.47%
CN(C)C(=O)c1cccc(-c2ccc(C3[C@@H]4CN(S(=O)(=O)c5ccc(F)cc5)C[C@H]3N4)cc2)c1 (some centres undefined)	-0.156% (inactive)	-4.49%	4.34%
O=C(Nc1ccccc1)N1C[C@H]2[C@@H](c3ccccc31)[C@H](CO)N2Cc1ccc(F)cc1	-5.39% (inactive)	-0.0374%	-5.35%
CCCC#Cc1ccc([C@@H]2[C@@H](C#N)N(C(=O)C3CCC3)[C@H]2CO)cc1	0.61% (inactive)	1.62%	-1.01%
CCNC(=O)[C@H]1[C@H](CO)[C@H]2Cn3c(ccc(-c4ccc(OC)cc4)c3=O)[C@H]2N1Cc1ccccc1	-4.11% (inactive)	-4.47%	0.354%
C[C@@H]1CN([C@H](C)CO)C(=O)c2c(c3ccccc3n2C)-c2ccccc2CO[C@@H]1CN(C)Cc1ccccc1C(F)(F)F	-42% (active)	-5.06%	-36.9%
C[C@@H](O)C#Cc1ccc([C@@H]2[C@H](CO)N3CCCCN(S(=O)(=O)c4ccccc4)C[C@@H]23)cc1	10.1% (inactive)	-3.26%	13.3%
CN(C)CC#Cc1ccc([C@@H]2[C@H](CO)N3CCCCN(C(=O)Nc4ccc(F)cc4)C[C@@H]23)cc1	15.2% (inactive)	5.12%	10.1%
CN1CCN(C(=O)C[C@@H]2CC[C@@H]3[C@H](COC[C@H](O)CN3CC3CCOCC3)O2)CC1	7.66% (inactive)	11.6%	-3.98%
CCCNC(=O)N1C[C@@H](O)COC[C@H]2O[C@@H](CC(=O)NCCCN3CCOCC3)CC[C@@H]21	-2.3% (inactive)	5.46%	-7.76%
COCC(=O)Nc1ccc2c(c1)C(=O)N(C)[C@@H]1CC[C@H](CC(=O)NCCc3ccccc3)O[C@@H]1CO2	0.635% (inactive)	5.13%	-4.5%
CCCNC(=O)N1CCC2(CC1)CN(C(=O)c1cccnc1)[C@@H](CO)c1[nH]c3cc(OC)ccc3c12	8.76% (inactive)	-3.75%	12.5%
CN1c2ccc(-c3ccccc3F)cc2[C@@H]2[C@@H](CCN2C(=O)CN2CCOCC2)[C@H]1CO	0.948% (inactive)	9.9%	-8.96%
CCCNC(=O)C[C@H]1CC[C@H]2[C@@H](COc3ccc(NC(=O)Nc4c(C)noc4C)cc3C(=O)N2C)O1	1.35% (inactive)	1.62%	-0.269%
Cc1ccccc1S(=O)(=O)Nc1ccc2c(c1)C(=O)N(C)[C@@H]1CC[C@@H](CC(=O)O)O[C@@H]1CO2	-2.51% (inactive)	-0.782%	-1.73%

Compound	activity change, negative = inhibition	activity change, negative = inhibition [1]	Gaussia minus Italica difference
Cn1cnc(CCNC(=O)C[C@H]2CC[C@H]3[C@@H](COC[C@H](O)CN3C(=O)C3CCCC3)O2)c1	4.42% (inactive)	-1.98%	6.41%
CCCNC(=O)[C@@H]1[C@@H](CO)[C@@H]2Cn3c(cccc3=O)[C@H]1N2C(=O)Nc1cc(F)ccc1F	6.78% (inactive)	10.8%	-3.98%
COc1cccc(C(=O)N2C[C@@H]3[C@H](c4ccccc42)[C@H](CO)N3Cc2ccccc2F)c1	-0.575% (inactive)	3.46%	-4.03%
CCCNC(=O)Nc1ccc2c(c1)C(=O)N(C)[C@@H]1CC[C@@H](CC(=O)NC)O[C@H]1CO2	5.07% (inactive)	8.03%	-2.97%
CN1CCN(C(=O)C[C@@H]2CC[C@@H]3[C@H](COC[C@@H](O)CN3Cc3cccc(F)c3)O2)CC1	4.3% (inactive)	-1.22%	5.51%
COCC(=O)Nc1ccc2c(c1)OC[C@@H](C)N(C(=O)CC1CC1)C[C@@H](C)[C@@H](OC)CN(C)C2=O	-1.74% (inactive)	-0.0881%	-1.65%
CO[C@@H]1CN(C)C(=O)c2cc(NS(=O)(=O)c3cn(C)cn3)ccc2OC[C@@H](C)N(CCC(F)(F)F)C[C@H]1C	2.8% (inactive)	2.78%	0.0206%
O=C(C1CCC1)N1CC2(C1)[C@H](c1ccccc1)[C@H](CO)N2Cc1nccs1	12.8% (inactive)	2.26%	10.6%
O=C(Cc1ccccc1)N1C[C@@H]2[C@H](c3ccccc31)[C@@H](CO)N2C(=O)C1CCOCC1	1% (inactive)	2.15%	-1.15%
C[C@@H](NC(=O)C[C@H]1CC[C@@H](NC(=O)Cc2ccccn2)[C@@H](CO)O1)c1ccccc1	14.3% (inactive)	1.74%	12.6%
CCCNC(=O)[C@@H]1[C@@H](CO)[C@@H]2Cn3c(ccc(C4=CCCCC4)c3=O)[C@H]1N2CCC	0.23% (inactive)	-0.339%	0.57%
CO[C@@H](CN(C)C(=O)Nc1ccc(F)cc1)[C@H](C)CN(Cc1ccccc1Cl)[C@@H](C)CO	1.39% (inactive)	-1.3%	2.69%
COc1ccccc1S(=O)(=O)N1CC[C@H]2[C@@H](CO)N(C)c3ccc(C#Cc4ccccc4)cc3[C@H]21	8.89% (inactive)	12.9%	-4.03%
CN1C(=O)c2cc(NC(=O)c3ccc(F)c(F)c3)ccc2OC[C@H]2O[C@@H](CC(=O)N3CCCCC3)CC[C@H]21	-2.75% (inactive)	-1.85%	-0.906%
O=C(NCC(F)(F)F)[C@H]1[C@H](CO)[C@H]2Cn3c(ccc(-c4ccncc4)c3=O)[C@H]2N1Cc1ccncc1	5.89% (inactive)	-1.87%	7.77%
O=C(c1ccncc1)N1CC2(C1)[C@@H](c1ccccc1)[C@H](CO)N2C(=O)c1ccncc1	9.03% (inactive)	0.77%	8.26%
N#C[C@@H]1N[C@@H](CO)[C@@H]1c1ccc(C#Cc2ccccc2F)cc1	0.819% (inactive)	0.652%	0.167%

Reference: PubChem BioAssay AID1224904 (Broad Institute, 2016)
